Activity calls are given as the source filed them. A call without a number means that no potency is given here. The call rests on the fitted dose curve; in most records, active means well fitted activation curve with a large enough effect; inconclusive means small, poorly fitted or top-dose-only effect; inactive means no such curve, though single readings can be large or run the other way.
assay: Confirmatory qHTS for Identification of Small Molecule Activators of Huntingtin-Antisense Promoter Activity; details: HEK293 HTT-AS promoter firefly luciferase reporter, 24 h; series mostly up to 57.5 µM
Outline: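 HEK293 luciferase reporter cells, 2,500/well, cultured 24 h, then exposed to compounds at up to 57.5 uM final for 24 h at 37C. Firefly luciferase luminescence read; normalized to vehicle (0%) and zero RLU (-100%).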
Potency means the concentration at half of the fitted maximal effect.

SMILES | Potency
Cc1cc(SCC(=O)Nc2nsc(-c3ccc(C(C)(C)C)cc3)n2)nc2ccccc12 | 2690 nM (active)
COc1ccc(-c2nc(N3CCOCC3)c3sc(CN(C)c4ncc(C(=O)NO)cn4)cc3n2)cn1 | inactive
CCN(CCCNC(=O)CSc1cc(=O)n(CC)c2ccccc12)c1cccc(C)c1 | inactive
CC(C)Cc1ccc(S(=O)(=O)Nc2ccc3[nH]c(=O)[nH]c3c2)cc1 | inactive
COc1ccc2sc(N(Cc3cccnc3)C(=O)c3cccs3)nc2c1 | inactive
CC(=O)N1CCc2c(sc(NC(=O)CSc3ccccc3)c2-c2nc3ccccc3s2)C1 | inactive
COc1ccc(C2=CC(c3ccc(F)cc3)n3ncc(C(=O)Nc4ccc(C)cc4)c3N2)cc1 (stereo not drawn) | inactive
COc1ccc(C(=O)Nc2ccc(S(=O)(=O)N(Cc3ccccc3)c3ccccc3)cc2)cc1 | inactive
COc1cc(C(=O)NCCSc2c(-c3ccccc3)[nH]c3ccccc23)cc(OC)c1OC | inactive
COc1ccc(C2C=C(c3ccc(Br)cc3)Nc3nnnn32)c(OC)c1 (stereo not drawn) | inactive
CCc1ccccc1N(C)C(=O)C1CCCN(c2ncnc3c2nc2n3CCCCC2)C1 (stereo not drawn) | inactive
O=C(Cn1c(=O)oc2cc(S(=O)(=O)N3CCCCC3)ccc21)NCc1ccc(Cl)cc1 | inactive
COc1ccc(NC(=O)C(=O)NCC(c2cccnc2)N2CCc3ccccc3C2)cc1 (stereo not drawn) | inactive
Cn1c(=O)n(C)c2cc(NS(=O)(=O)c3ccccc3)c(NCc3ccccc3)cc21 | inactive
COc1ccc(OC)c(CNS(=O)(=O)c2ccc3[nH]c4c(c3c2)CCCCC4)c1 | inactive
Cc1ccc(C(=O)Nc2nnc(SCc3cc(=O)c4c(C)ccc(C)c4[nH]3)s2)cc1 | inactive
COc1cccc(C(=O)NCCSc2c(-c3ccc(F)cc3)[nH]c3ccccc23)c1OC | inactive
CCOC(=O)C1CCCN(S(=O)(=O)c2ccc3c(c2)CCCN3C(C)=O)C1 (stereo not drawn) | inactive
COc1ccccc1N=c1scc(-c2ccc(S(=O)(=O)N3CCCC3)cc2)n1C | inactive
Cc1ccc2nc(SCc3nc(-c4ccccc4C)no3)[nH]c2c1 | inactive
CCCCOc1ccc(C(=O)Nc2ccc3c(c2)CCCN3S(=O)(=O)c2ccc(C)cc2)cc1 | inactive
CCc1c(C)nc2nncn2c1NCc1ccc(OC)cc1 | inactive
Cc1cccc(Cn2c(SCc3ccc(C(=O)N4CCCCCC4)cc3)nc3ccncc32)c1 | inactive
